{"source": "PubChem BioAssay AID485270", "about": "(The Scripps Research Institute Molecular Screening Center, 2010)", "note": "The whole screen tested about 330,000 compounds, of which about 5,800 (1.8%) were called active. No stated cut-off is given here; in the data, active means inhibition mostly above about 38% (no sharp cut-off); inactive means mostly below about 40%. Shown is part of a subset that was picked to be rich in actives."}
{"biological_target": "Orexin/Hypocretin receptor type 1 (Homo sapiens) (UniProt O43613)", "sequence (O43613 whole entry, looked up)": "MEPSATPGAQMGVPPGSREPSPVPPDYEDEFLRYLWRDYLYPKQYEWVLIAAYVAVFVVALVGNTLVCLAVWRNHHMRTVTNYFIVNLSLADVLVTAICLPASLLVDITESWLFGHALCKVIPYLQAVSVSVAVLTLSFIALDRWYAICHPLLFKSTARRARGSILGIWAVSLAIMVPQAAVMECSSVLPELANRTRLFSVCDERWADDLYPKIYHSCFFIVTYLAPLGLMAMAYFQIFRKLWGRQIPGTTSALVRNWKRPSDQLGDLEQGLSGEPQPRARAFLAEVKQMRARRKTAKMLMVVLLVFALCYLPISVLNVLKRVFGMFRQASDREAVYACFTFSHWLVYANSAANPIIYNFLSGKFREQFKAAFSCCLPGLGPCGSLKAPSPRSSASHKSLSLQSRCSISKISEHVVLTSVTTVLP", "test": "blocks the human orexin 1 receptor (AID 485270);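 further: 0% = agonist challenge alone and 100% = reference antagonist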", "settings": "OX1R-expressing cells, FRET antagonist read-out; at 6.6 µM; active compounds read high"}
{"molecule": "COc1ccc(CC(=O)N[C@@H](CCSC)c2nc3ccccc3[nH]2)cc1", "inhibition": "33.1% (inactive)"}
{"molecule": "CCN(CC(=O)NCc1ccc(F)cc1)S(=O)(=O)c1ccc(Cl)s1", "inhibition": "6.16% (inactive)"}
{"molecule": "O=C(COC(=O)c1ccc(F)c(S(=O)(=O)N2CCOCC2)c1)NCc1ccc2c(c1)OCO2", "inhibition": "7.1% (inactive)"}
{"molecule": "O=C(Oc1ccccc1C(=S)N1CCCCC1)c1cc([N+](=O)[O-])cc([N+](=O)[O-])c1", "inhibition": "123% (active)"}
{"molecule": "O=C1c2cccc3cccc(c23)C(=O)N1CCCCCc1n[nH]c(=S)o1", "inhibition": "47.3% (inactive)"}
{"molecule": "O=C(COC(=O)c1cc(S(=O)(=O)N2CCOCC2)ccc1F)NC1CC1", "inhibition": "8.42% (inactive)"}
{"molecule": "CCOC(=O)C/C(C)=N\\Nc1ccc([N+](=O)[O-])cc1[N+](=O)[O-]", "inhibition": "55.3% (active)"}
{"molecule": "N#Cc1ccc(C(=O)Nc2cccc3cccnc23)c(F)c1", "inhibition": "11% (inactive)"}
{"molecule": "CN(Cc1ccc(CNC[C@H]2O[C@@H](n3cnc4c(N)ncnc43)[C@H](O)[C@@H]2O)o1)S(C)(=O)=O", "inhibition": "-3.7% (inactive)"}
{"molecule": "CSCCC(NC(=O)c1cc([N+](=O)[O-])cc([N+](=O)[O-])c1)c1nc2ccccc2[nH]1", "note": "(centres undefined)", "inhibition": "82% (active)"}
{"molecule": "Cc1ccc(S(=O)(=O)N2[C@@H](c3cccc(Cl)c3)C(C(=O)O)=CC[C@H]2c2ccc(Cl)c(Cl)c2)cc1", "inhibition": "81.4% (active)"}
{"molecule": "CCOc1cc(-c2cc(-c3ccc(NC(C)=O)cc3)nc(N)c2C#N)ccc1O", "inhibition": "25.9% (inactive)"}
{"molecule": "O=C(Cc1c(F)cccc1Cl)Nc1ccc(-n2cnnn2)cc1", "inhibition": "3.25% (inactive)"}
{"molecule": "O=C(N/N=C/c1c[nH]c2ccccc12)c1ccccc1O", "inhibition": "-0.06% (inactive)"}
{"molecule": "COc1cc(Cl)c(C)cc1NC(=O)CSc1nnc(-c2cccnc2)n1Cc1ccco1", "inhibition": "15.5% (inactive)"}
{"molecule": "COc1ccccc1/C=N/Nc1nc(C)c(C(C)=O)s1", "inhibition": "13.4% (inactive)"}
{"molecule": "CCOC(=O)Cn1c(O)c(N=NC(=O)CNC(=O)Cc2ccccc2)c2ccccc21", "inhibition": "38.3% (active)"}
{"molecule": "COCC(C)n1c(SCC(=O)NC2CCCCC2C)nc2ccccc2c1=O", "note": "(centres undefined)", "inhibition": "39.7% (active)"}
{"molecule": "CCN(CC)S(=O)(=O)c1ccc(N2CCCC2)c(NC(=O)c2ccc([N+](=O)[O-])o2)c1", "inhibition": "25.5% (inactive)"}
{"molecule": "Cc1cc(C)cc(NC(=O)C2CCCN2S(=O)(=O)c2cccc3cccnc23)c1", "note": "(centres undefined)", "inhibition": "89.3% (active)"}
{"molecule": "COc1cccc(NC(=O)CN(C)C(=O)Cc2ccc(Cl)cc2Cl)c1", "inhibition": "17.8% (inactive)"}
{"molecule": "COc1cc(C(=O)Nc2oc(-c3ccccc3)c(-c3ccccc3)c2C#N)cc(OC)c1OC", "inhibition": "24.6% (inactive)"}
{"molecule": "Cc1noc(C)c1S(=O)(=O)N(C)C[C@H]1Oc2ccc(NC(=O)C3CCCCC3)cc2C(=O)N([C@H](C)CO)C[C@@H]1C", "inhibition": "3.64% (inactive)"}
{"molecule": "O=C1OCCN1C(=O)[C@H]1[C@H](c2ccc(Cl)cc2)C(c2cccc(Cl)c2)=NN1c1ccc(Br)cc1", "inhibition": "-1.81% (inactive)"}
{"molecule": "CC(=O)Nc1ccc(NC(=O)COC(=O)C2CCC(C(C)(C)C)CC2)cc1", "note": "(centres undefined)", "inhibition": "7.49% (inactive)"}
{"molecule": "O=C(/C=C/c1ccco1)Nc1ccc(Oc2ccccc2)cc1", "inhibition": "62.7% (inactive)"}
{"molecule": "CC[C@@H]1CCCCc2ccccc2[C@@H](C(=O)C[C@H](O)CC(C)=O)OC1=O", "inhibition": "5.92% (inactive)"}
{"molecule": "CC(=O)c1c(C)[nH]c(C(=O)COC(=O)c2cccs2)c1C", "inhibition": "15% (inactive)"}
{"molecule": "C/C(N)=C(/C#N)C(=O)COC(=O)c1cc(-c2ccccc2)nc2ccc(Br)cc12", "inhibition": "8.99% (inactive)"}
{"molecule": "Cc1ccc(/C=N/NC(=O)c2cc3ccccc3cc2O)o1", "inhibition": "22.1% (inactive)"}
{"molecule": "O=C(NNC(=O)c1ccc(Cl)nc1)c1ccc(Br)cc1", "inhibition": "8.95% (inactive)"}
{"molecule": "CC(=O)N(C1=C(Cl)C(=O)c2ccccc2C1=O)c1ccc(C(=O)O)cc1", "inhibition": "39.2% (active)"}
{"molecule": "C#CCOCCOCCOCCNc1nc(N2CCN(C(=O)[C@H](CCCN=C(N)N)n3cc(C(N)[C@@H](C)CC)nn3)CC2)nc(N2CCN(C(=O)[C@H](CO)n3cc([C@@H](N)C(C)C)nn3)CC2)n1", "note": "(some centres undefined)", "inhibition": "1.49% (inactive)"}
{"molecule": "O=C(CCNC(=O)c1ccccc1)NN=Cc1ccc(Br)o1", "inhibition": "13.7% (inactive)"}
{"molecule": "Cc1occc1C(=O)Nc1cccc(S(=O)(=O)N2CCOCC2)c1", "inhibition": "4.81% (inactive)"}
{"molecule": "Cc1cccc(NC(=O)NC(=S)NC(=O)c2ccccc2)c1", "inhibition": "39.1% (inactive)"}
{"molecule": "CC1=NN(c2ccccc2)C(=O)C1C(=O)c1ccc([N+](=O)[O-])cc1", "note": "(centres undefined)", "inhibition": "33.4% (inactive)"}
{"molecule": "Cc1noc(C)c1NC(=O)Nc1cccc2c1O[C@H](CN(C)S(=O)(=O)c1c(C)noc1C)[C@@H](C)CN([C@H](C)CO)C2=O", "inhibition": "-0.11% (inactive)"}
{"molecule": "O=C(Cn1cnc2ccccc2c1=O)NNC(=O)c1ccccc1F", "inhibition": "6.41% (inactive)"}
